Records with an inconclusive call do not appear. The source made the active and inactive calls. Unless noted, calls come from the whole dose curve; as a rule, active = well fitted curve in the direction sought with a large enough effect; inconclusive = small, poorly fitted or top-dose-only effect, or another doubt; inactive = no such curve, though single readings can be large; an effect the other way counts as inactive or inconclusive.
Experiments:
[1] = Cell Viability - BJ (AID 421; calls by dose curve;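 note: potency is the fitted concentration of half-maximal effect; cells exposed to compound for 40 hours at 37 °C before readout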); conditions: BJ fibroblast viability, qHTS
Procedure, shortened: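 Cytotoxicity in human BJ foreskin fibroblasts is scored as loss of cellular ATP after a 40-hour exposure, measured by luciferase luminescence. Controls are DMSO and 100 uM tamoxifen.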

[2] = Cell Viability - Jurkat (AID 426;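 active = dose-dependent loss of cell ATP signal giving a full or clear fitted curve, ranked by lower potency value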; note: potency is the fitted concentration of half-maximal effect); conditions: qHTS
Procedure, shortened: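 qHTS, 1536-well; Jurkat E6-1, 5000 cells/well, complete medium; cpd 40 hr, 37 °C; CellTiter-Glo 20 min RT; luminescence. AC50 by Hill fit.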

[3] = Cell Viability - Hek293 (AID 427;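 active = compounds whose dose-response curve shows a full or clear partial loss of cell viability, called from curve shape rather than a numeric limit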;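 note: potency is the fitted concentration of half-maximal effect; cells exposed to compound for 40 hours at 37 °C before reading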); conditions: qHTS
Procedure, shortened: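 qHTS, human embryonic kidney (adenovirus-transformed) cells; 40 hr cpd, 37 °C; CellTiter-Glo ATP luminescence. Norm: DMSO = 0, 100 uM tamoxifen = 100% inhibition. Hill-fit AC50.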

[4] = Cell Viability - HepG2 (AID 433; calls by dose curve;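 note: potency is the fitted concentration of half-maximal effect; potency for ATP loss meaning cytotoxicity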); conditions: qHTS
Procedure, shortened: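 Cytotoxicity read as ATP loss (CellTiter-Glo luminescence) after 40 hr compound exposure of HepG2, 1500 cells/well, 37 °C. AC50 by Hill equation; 0% set by DMSO, 100% inhibition by 100 uM tamoxifen.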

[5] = Cell Viability - MRC5 (AID 434; calls by dose curve;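 note: potency is the fitted concentration of half-maximal effect; potency reflects cytotoxicity seen as loss of intracellular ATP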); conditions: MRC5 lung fibroblast viability, qHTS
Procedure, shortened: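 MRC5 normal human lung fibroblasts (1500/well) were treated with compounds for 40 hr at 37 °C in complete medium, and viable cells were measured as intracellular ATP by CellTiter-Glo luminescence. AC50 came from Hill fits, normalized to DMSO and 100 uM tamoxifen.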

[6] = Cell Viability - N2a (AID 540); conditions: N2a mouse neuroblastoma cell viability; activity change, negative = cytotoxicity: at 92.2 µM (top of the series);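 note: plate controls were DMSO alone for no effect and tamoxifen control for full effect; nearly all actives have a fitted effect of over 45% in size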
Procedure, shortened: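 Luminescent ATP signal (CellTiter-Glo, 20 min at room temperature) served as the viability read-out after N2a cells were treated with compounds for 40 hours at 37 °C. Concentration-response data were fitted to the Hill equation for AC50.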

[7] = Cell Viability - NIH 3T3 (AID 541); conditions: NIH 3T3 cell viability, qHTS; activity change, negative = cytotoxicity: at 92.2 µM (top of the series);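 note: plate controls were DMSO alone for no effect and tamoxifen positive control for full effect; nearly all actives have a fitted effect of over 25% in size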
Procedure, shortened: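 Luminescent ATP signal (CellTiter-Glo) served as the viability read-out after NIH 3T3 cells were exposed to compounds over a concentration range for 40 hr at 37 °C. Hill-equation modelling of concentration-response data gave AC50.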

[8] = Cell Viability - HUV-EC-C (AID 542); note: % is set by controls: 0 for no effect and ±100 for the full control effect; nearly all actives have a fitted effect of over 35% in size
Procedure, shortened: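 qHTS cytotoxicity: HUV-EC-C, 1000 cells/well, 5 hr settle, compound 40 hr 37 °C, CellTiter-Glo, luminescence. AC50 via Hill equation.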

[9] = Cell Viability - H-4-II-E (AID 543); note: % is set by controls: 0 for no effect and ±100 for the full control effect; nearly all actives have a fitted effect of over 35% in size
Procedure, shortened: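 Luminescent ATP signal (CellTiter-Glo) served as the viability read-out, with cytotoxicity seen as a concentration-dependent ATP drop. Cells were treated for 40 hours in complete medium. AC50 values derive from Hill-equation modelling.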

[10] = Cell Viability - SH-SY5Y (AID 544); conditions: SH-SY5Y neuroblastoma cell viability; viability change, negative = cytotoxic: at 92.2 µM (top of the series); note: nearly all actives have a fitted effect of over 55% in size
Procedure, shortened: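 Luminescent ATP read-out (CellTiter-Glo) measures loss of viable SH-SY5Y neuroblastoma cells after 40 hr compound exposure at 37 °C. AC50 values derive from standard Hill modelling of qHTS concentration-response data.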

[11] = Cell Viability - Renal Proximal Tubule (AID 545); conditions: renal proximal tubule cells viability; activity change, negative = cytotoxicity: at 91.7 µM (top of the series) unless noted; note: nearly all actives have a fitted effect of over 40% in size
Procedure, shortened: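 Viability taken as intracellular ATP (CellTiter-Glo luminescence) after 40 hr, 37 °C compound treatment of primary proximal tubule cells from rat kidney, 1000 cells/well; Hill-equation fits of qHTS concentration-response data gave AC50.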

[12] = Cell Viability - Mesenchymal (AID 546); conditions: mesenchymal cells viability, qHTS; activity change, negative = cytotoxicity: at 91.7 µM (top of the series);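 note: cells exposed to compound for 40 hours before reading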
Procedure, shortened: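 Normal human renal glomerulus-derived kidney mesenchymal cells, 1000 per well in complete medium, were treated with compounds for 40 hr at 37 °C. Viability was read as intracellular ATP by CellTiter-Glo luminescence; AC50 values came from Hill-equation fits of qHTS concentration-response data.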

[13] = Cellular Toxicity (caspase-3) HepG2 (AID 654);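 note: cells exposed to compound for 16 hours before reading; 0% = DMSO alone and 100% = caspase signal from 100 µM tamoxifen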
Procedure, shortened: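 Cells plated 5 hr at 37 °C, compound added, incubated 16 hr at 37 °C. Caspase-Glo 3/7 reagent followed, 20 min at room temperature, then luminescence read. Activation scored as signal increase; AC50 from Hill fit.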

[14] = Cellular Toxicity (caspase-3) Jurkat (AID 655); conditions: Jurkat caspase-3 activation, luminescence; caspase-3 activation: at 92.2 µM (top of the series), DMSO = 0%, tamoxifen = 100%;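 note: cells exposed to compound for 16 h at 37 °C before reading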
Procedure, shortened: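 Luminescent Caspase-Glo 3/7 read-out (20 min, room temperature) after 16 h compound treatment at 37 C of 5000 Jurkat cells per well. AC50 derived by Hill-equation fitting, scaled between DMSO basal and 100 uM tamoxifen stimulation.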

[15] = Cellular Toxicity (caspase-3) HUV-EC-C (AID 656)
Procedure, shortened: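 Luminescent Caspase-Glo 3/7 readout after 16 h, 37 °C compound exposure of HUV-EC-C endothelial cells, 1000 per well, complete medium. AC50 derived by Hill fitting, with DMSO as baseline and 100 uM tamoxifen as full activation.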

[16] = Cellular Toxicity (caspase-3) SHSY5Y (AID 657)
Procedure, shortened: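 Luminescent Caspase-Glo 3/7 read-out, 1 hr room temperature, follows 16 hours of compound treatment of SH-SY5Y cells at 37 °C. Normalization: DMSO basal, 10 uM staurosporine as 100%; AC50 values from Hill-equation concentration-response fits.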

[17] = Cellular Toxicity (caspase-3) BJ (AID 658);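 note: 0% = DMSO basal and 100% = 10 µM staurosporine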
Procedure, shortened: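 Luminescent aminoluciferin-substrate cleavage reports caspase 3/7 activity in normal human BJ fibroblasts after 16 hr compound exposure at 37 °C. Normalized to DMSO (basal) and 10 uM staurosporine (100%); AC50 from Hill fit of concentration-response.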

[18] = Cellular Toxicity (caspase-3) MRC-5 (AID 659);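 note: 0% = DMSO basal and 100% = 10 µM staurosporine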
Procedure, shortened: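 Luminescence from caspase-cleaved aminoluciferin substrate (Caspase-Glo 3/7, 1 hr RT) reports caspase 3/7 activity in MRC-5 lung fibroblasts after 16 hr compound exposure. Normalized to DMSO basal and 10 uM staurosporine as 100%; AC50 from Hill fits.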

[19] = Cellular Toxicity (caspase-3) Mesangial (AID 660); conditions: Potency: caspase-3 activation;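 note: combined caspase 3 and 7 activity read by Caspase-Glo luminescence; cells exposed to compound for 16 h before the caspase read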
Procedure, shortened: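 Mesangial cells, 1000/well, 5 h settle at 37 °C; compound 16 h, 37 °C; Caspase-Glo 3/7 reagent 20 min RT; luminescence. Norm.: DMSO = 0%, tamoxifen 100 uM = 100%. AC50, Hill fit.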

[20] = Cellular Toxicity (caspase-3) SK-N-SH (AID 661);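 note: 0% = DMSO basal and 100% = 10 µM staurosporine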
Procedure, shortened: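 Human neuroblastoma SK-N-SH, 1500 cells/well, 5 hr pre-incubation, then compound 16 hr, 37 °C. Caspase-Glo 3/7 reagent, 1 hr RT, luminescence. Norm. to DMSO/10 uM staurosporine; Hill-fit AC50.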

[21] = Cellular Toxicity (caspase-3) H-4-II-E (AID 663); conditions: H-4-II-E rat hepatoma, scaled: DMSO 0%, 100 µM tamoxifen 100%; at 92.2 µM (top of the series);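 note: cells exposed to compound for 16 hr before readout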
Procedure, shortened: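 Luminescence from caspase-cleaved aminoluciferin substrate, read 20 min after reagent addition, reports caspase 3/7 activation in rat H-4-II-E cells after 16 hr compound exposure. Normalized to DMSO (basal) and 100 uM tamoxifen (100%); AC50 from Hill fits.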

[22] = Cellular Toxicity (caspase-3) Hek293 (AID 664); conditions: HEK293 caspase-3 activation, DMSO = 0%, 100 µM tamoxifen = 100%; at 92.2 µM (top of the series);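 note: cells exposed to compound for 16 h at 37 °C before readout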
Procedure, shortened: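 Cells plated, 5 hr at 37 °C; compounds added; 16 hr at 37 °C; Caspase-Glo 3/7 reagent, 20 min RT; luminescence read. Activation expressed relative to DMSO and 100 uM tamoxifen, AC50 by Hill model.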

[23] = Cellular Toxicity (caspase-3) N2a (AID 665);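 note: compound exposure lasted 16 h at 37 °C before readout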
Procedure, shortened: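 N2a cells, 1500/well, 5 h settle at 37 °C; cpd 16 h, 37 °C; Caspase-Glo 3/7, 1 h RT; luminescence. Norm: DMSO = 0, 10 uM staurosporine = 100%. AC50, Hill fit.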

[24] = Cellular Toxicity (caspase-3) NIH 3T3 (AID 666);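 note: 0% = DMSO basal and 100% = 100 µM tamoxifen stimulation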
Procedure, shortened: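 Luminescence from aminoluciferin released by caspase-3/7 cleavage of a peptide substrate served as read-out. Mouse fibroblast NIH 3T3 cells were exposed to compounds over a concentration range for 16 hours, and AC50 values came from standard Hill modelling.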

[25] = Cellular Toxicity (caspase-3) Renal Proximal Tubule (AID 667); conditions: renal proximal tubule cells; at 91.7 µM (top of the series) unless noted;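 note: cells exposed to compound for 16 hours at 37 °C before detection; 0% = DMSO basal and 100% = 10 µM staurosporine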
Procedure, shortened: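 Caspase 3/7 activation measured by luminescent aminoluciferin release in primary rat proximal tubule cells after 16 hr compound exposure at 37 °C. AC50 from Hill-fitted concentration-response, scaled between DMSO and 10 uM staurosporine.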

[26] = target: Cytochrome P450 3A4 (Homo sapiens) (UniProt P08684); assay: qHTS Assay for Inhibitors and Substrates of Cytochrome P450 3A4 (AID 884); note: % is set by controls: 0 for no effect and ±100 for the full control effect; nearly all actives have a fitted effect of over 50% in size
Procedure, shortened: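 20 nM human CYP3A4 with 25 uM Luciferin-PPXE (at KM) in 200 mM KPO4, preincubated 10 min with compound; NADPH regeneration started a 60 min RT reaction. Luciferin detected by luminescence, normalized to 57 uM ketoconazole as full inhibition.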

[27] = Cell Viability - LYMP2-001 (AID 921);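 note: 0% = DMSO only and full inhibition = tetraoctylammonium bromide control wells; nearly all actives have a fitted effect of over 70% in size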
Procedure, shortened: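 Cellular ATP loss read by luciferase luminescence after 24 h compound exposure at 37 C in complete medium. LYMP2-001 lymphoblastoid cells, 2500/well; qHTS concentration-response data fitted with Hill equation for AC50.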

[28] = MultiTox-Fluor Cytotoxicity Assay - LYMP1-001 - Live Cells (AID 947);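 note: 0% = DMSO only and full inhibition = tetraoctylammonium bromide control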
[29] = Cell Viability - LYMP1-002 - Assay at 16 hr (AID 948);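 note: 0% = DMSO alone and full effect = 92 µM tetraoctylammonium bromide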
Procedure, shortened: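 ATP luminescence (CellTiter-Glo) was measured after 16 hr compound exposure at 37 C of 2500 lymphoblastoid LYMP1-002 cells per well. Concentration-response curves were fitted with the Hill equation to give AC50.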

[30] = MultiTox-Fluor Cytotoxicity Assay - LYMP1-002 - Dead Cells (AID 960); note: nearly all actives have a fitted effect of over 60% in size
Procedure, shortened: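 LYMP1-002 cells 2500/well; 5 hr 37 C pre-incubation; compound 16 hr 37 C; MultiTox-Fluor reagent 60 min RT; dead-cell fluor Ex/Em 485/520. Norm. to DMSO (0%) vs 15 uM tetraoctylammonium bromide (100%); Hill AC50.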

[31] = MultiTox-Fluor Cytotoxicity Assay - LYMP1-003 - Dead Cells (AID 961); note: nearly all actives have a fitted effect of over 70% in size
Procedure, shortened: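 LYMP1-003 lymphoblastoid, 2500 cells/well, 5 hr settle then 16 hr cpd at 37 C; MultiTox-Fluor reagent 60 min RT; Ex/Em 485/520 dead-cell signal; norm. DMSO = 0%, 15 uM tetraoctylammonium bromide = 100%; Hill AC50.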

[32] = MultiTox-Fluor Cytotoxicity Assay - LYMP1-003 - Live Cells (AID 962);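 note: 0% = DMSO only and full loss = 92 µM tetraoctylammonium bromide; cytotoxic hits lower the live-cell protease signal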
Procedure, shortened: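 qHTS, 1536-well; 2500 cells/well LYMP1-003; 5 hr 37 C settle; cpd 16 hr 37 C; MultiTox-Fluor reagent 60 min RT; live-cell protease fluor. 405/510; Hill-fit AC50; tetraoctylammonium bromide pos. ctrl.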

[33] = Cell Viability - LYMP1-003 - Assay at 24 hr (AID 963);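 note: plate controls were DMSO only for no effect and tetraoctylammonium bromide positive control for full effect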
Procedure, shortened: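 Cells seeded at 2500/well, 5 hr at 37 C; compounds added; 24 hr at 37 C; CellTiter-Glo added, 30 min room temperature; luminescence read. Decrease in ATP taken as cytotoxicity, AC50 from Hill modelling.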

[34] = Cell Viability - LYMP1-003 - Assay at 40 hr (AID 964); note: % is set by controls: 0 for no effect and ±100 for the full control effect; nearly all actives have a fitted effect of over 60% in size
Procedure, shortened: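 Cells were seeded at 2500 per well and incubated 5 hr at 37 C. Compounds were added across a concentration series and left 40 hr at 37 C. CellTiter-Glo was added for 30 min at room temperature before luminescence reading.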

[35] = Cell Viability - LYMP2-003 (AID 965);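 note: cells exposed to compounds for 24 h before reading; 0% = DMSO only and full effect = 92 µM tetraoctylammonium bromide; nearly all actives have a fitted effect of over 50% in size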
Procedure, shortened: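 CellTiter-Glo luminescence quantified ATP loss after 24 h compound treatment of LYMP2-003 lymphoblastoid cells at 37 C. Titration series were fitted with the standard Hill equation to give AC50.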

[36] = Cell Viability - LYMP2-004 (AID 966);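 note: plate controls were DMSO only for no effect and tetraoctylammonium bromide control for full effect; nearly all actives have a fitted effect of over 65% in size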
Procedure, shortened: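 Cells seeded 2500/well, rested 5 hr at 37 C, dosed across a concentration series, incubated 24 hr at 37 C, then CellTiter-Glo added for 30 min at room temperature and luminescence read. Hill fitting gave AC50.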

[37] = Cell Viability - LYMP2-005 (AID 967);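 note: plate controls were DMSO only for no effect and 92 µM tetraoctylammonium bromide control for full effect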
Procedure, shortened: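 LYMP2-005 human lymphoblastoid cells (2500/well) were treated with compounds for 24 h at 37 C. Intracellular ATP was then measured by CellTiter-Glo luminescence after 30 min at room temperature. AC50 values came from Hill-equation fits of qHTS concentration-response data.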

[38] = Cell Viability - LYMP2-009 (AID 968);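 note: 0% = DMSO alone and the full-kill end = tetraoctylammonium bromide at 92 µM; nearly all actives have a fitted effect of over 55% in size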
[39] = Cell Viability - LYMP2-011 (AID 969);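 note: cells exposed to compound for 24 hours; 0% = DMSO only and full inhibition = 92 µM tetraoctylammonium bromide; nearly all actives have a fitted effect of over 60% in size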
Procedure, shortened: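 2500 cells/well, 5 hr 37 C; compound added, 24 hr 37 C; CellTiter-Glo 30 min RT; luminescence. qHTS concentration-response, Hill-equation AC50. Tetraoctylammonium bromide positive control.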

[40] = Cell Viability - LYMP2-013 (AID 970);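 note: 0% = DMSO only and full inhibition = tetraoctylammonium bromide control; nearly all actives have a fitted effect of over 55% in size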
Procedure, shortened: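 qHTS; 2500 lymphoblastoid cells/well; 5 hr 37 C settle; cpd 24 hr 37 C; CellTiter-Glo, 30 min RT; luminescence. AC50 = Hill fit.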

Chain of Cytochrome P450 3A4 (Homo sapiens) (P08684 whole entry, looked up): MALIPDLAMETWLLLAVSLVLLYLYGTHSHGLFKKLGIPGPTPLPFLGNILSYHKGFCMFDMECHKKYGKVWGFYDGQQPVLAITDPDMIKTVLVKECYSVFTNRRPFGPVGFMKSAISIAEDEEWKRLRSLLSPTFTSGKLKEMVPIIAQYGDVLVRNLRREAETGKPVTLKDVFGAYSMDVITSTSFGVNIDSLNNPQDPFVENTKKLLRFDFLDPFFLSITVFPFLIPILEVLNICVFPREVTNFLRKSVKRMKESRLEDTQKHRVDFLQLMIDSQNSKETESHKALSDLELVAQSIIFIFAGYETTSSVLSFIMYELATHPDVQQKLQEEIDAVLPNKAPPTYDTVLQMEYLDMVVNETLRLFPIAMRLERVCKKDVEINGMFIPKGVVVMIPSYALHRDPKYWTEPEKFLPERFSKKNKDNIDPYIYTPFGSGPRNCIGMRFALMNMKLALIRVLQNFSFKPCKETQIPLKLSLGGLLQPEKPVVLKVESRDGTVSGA

c1ccc2cc3c(cc2c1)-c1cccc2cccc-3c12
inactive: Potency [1] > 92 µM | Potency [2] > 92 µM | Potency [3] > 92 µM | Potency [4] > 92 µM | Potency [5] > 92 µM | activity change, negative = cytotoxicity [6] -2.25% | Potency [7] | Potency [8] | Potency [9] | Potency [10] | Potency [11] | Potency [12] | outcome [13] | caspase-3 activation [14] -1.28% | outcome [15] | Potency [16] | outcome [17] | outcome [18] | Potency [19] | outcome [20] | caspase-3 activation [21] 0.959% | caspase-3 activation [22] -1.28% | outcome [23] | outcome [24] | caspase-3 activation [25] -4.56% | Potency [26] | Potency [27] | Potency [28] | Potency [29] | Potency [30] | Potency [31] | Potency [32] | Potency [33] | Potency [34] | Potency [35] | Potency [36] | Potency [37] | Potency [38] | Potency [39] | Potency [40]

— PubChem BioAssay (NCATS)
